Some test systems named below: K-562 leukemia; MALME-3M melanoma; MDA-MB-231 breast; RXF 393 renal; SF-268 CNS; SF-295 CNS; SF-539 CNS; UACC-257 melanoma; M14 melanoma; HCT-15 colon; HT29 colon; SNB-19 CNS; U251 CNS; PC-3 prostate; UACC-62 melanoma; LOX IMVI melanoma; SK-MEL-28 melanoma; SK-MEL-2 melanoma; SK-MEL-5 melanoma.
Common to all, as to experiment: NCI-60 one-dose screen, 48 h (100 = growth as untreated, 0 = no growth, -100 = all killed)
What all share (conditions): 10 µM unless noted

This is part of a sample that, as a whole, favours compounds with a hit. Of some 83,000 tested, about 20% had one in any assay.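 Note: values are percent growth. 100 is the growth of untreated cells, values between 100 and 0 indicate rising inhibition; between -100 and 0 indicates cell death.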 A number with no mark means an inactive call. The source made the active and inactive calls. Rule for the calls: active = growth percent below 10; inactive = the rest.

As to `C#C[C@]1(O)CC[C@H]2[C@@H]3CC=C4c5sc(-c6ccc(F)cn6)nc5CC[C@]4(C)[C@H]3CC[C@@]21C`, the growth in the test on K-562 leukemia was 6.31% (active); with MALME-3M melanoma it was 67.6%; with MDA-MB-231 breast, 17.1%; in the test on RXF 393 renal it was -50.7% (active); in the test on SF-268 CNS, 23%; with SF-295 CNS, -70.6% (active). Moreover, the growth is -45.8% (active) in the test on SF-539 CNS; -31.8% (active) in the test on UACC-257 melanoma; 36.7% in the test on M14 melanoma; 30.5% in the test on HCT-15 colon; 38.3% with HT29 colon; 31.5% in the test on SNB-19 CNS. The growth with U251 CNS was 15.7%; with PC-3 prostate, 24.2%; in the test with UACC-62 melanoma, 0.399% (active); in the test on LOX IMVI melanoma it was -63.9% (active); in the test with SK-MEL-28 melanoma it was -28.5% (active); in the test on SK-MEL-2 melanoma it was -28.4% (active).

For `Cc1cccc(/C=C/c2nn3c(-c4ccco4)nnc3s2)c1`, the growth is 93% in the test on K-562 leukemia; 96.9% in the test on MALME-3M melanoma; 98.2% with MDA-MB-231 breast; 111% in the test on RXF 393 renal; 105% in the test with SF-268 CNS; 94.5% in the test with SF-295 CNS. Besides, the growth with SF-539 CNS is 94.9%; with UACC-257 melanoma, 98.3%; in the test on M14 melanoma, 101%; with HCT-15 colon, 88.1%; in the test with HT29 colon, 104%; with SNB-19 CNS, 94.1%. The growth in the test with U251 CNS is 99.1%; with PC-3 prostate, 103%; with SK-MEL-5 melanoma, 92%; in the test on UACC-62 melanoma, 94%; in the test with LOX IMVI melanoma, 98.1%; with SK-MEL-28 melanoma, 97.3%. The growth in the test on SK-MEL-2 melanoma was 112%.

Turning to `CN1C(=S)N(C)C2C1NN=C1SC(c3ccccc3)=CC(=O)N12` (configuration not stated), the growth was 57.4% in the test on K-562 leukemia; 97.7% with MALME-3M melanoma; 83.3% in the test with MDA-MB-231 breast; 97.8% in the test on RXF 393 renal; 108% with SF-268 CNS; 98% with SF-295 CNS. Besides, the growth with SF-539 CNS is 90.8%; in the test on UACC-257 melanoma, 99%; in the test on M14 melanoma it was 101%; with HCT-15 colon, 89.5%; in the test on HT29 colon it was 103%; with SNB-19 CNS, 98.9%. Besides, the growth was 95.1% with U251 CNS; 87.5% with PC-3 prostate; 64.3% in the test with SK-MEL-5 melanoma; 78.3% in the test on UACC-62 melanoma; 92.2% with LOX IMVI melanoma; 102% in the test on SK-MEL-28 melanoma. Further, in the test on SK-MEL-2 melanoma, the growth is 95.2%.

In the case of `CS(=O)(=O)c1ccc(-c2nc3ccccn3c2/C=N/Nc2nc(-c3ccc(Cl)cc3)cs2)cc1`, the growth in the test with K-562 leukemia is 78.6%; with MALME-3M melanoma it was 127%; with MDA-MB-231 breast, 106%; in the test with RXF 393 renal, 98.8%; in the test with SF-268 CNS, 110%; in the test with SF-295 CNS it was 98.8%. In addition, the growth is 105% in the test with SF-539 CNS; 107% with UACC-257 melanoma; 107% in the test on M14 melanoma; 94.2% in the test with HCT-15 colon; 110% in the test on HT29 colon; 107% with SNB-19 CNS. The growth is 102% in the test with PC-3 prostate; 91.7% in the test with SK-MEL-5 melanoma; 102% with UACC-62 melanoma; 122% in the test on LOX IMVI melanoma; 93.1% with SK-MEL-28 melanoma; 102% in the test on SK-MEL-2 melanoma.

For `CC(=NNc1ncnc2ccccc12)c1ccc(S(C)(=O)=O)cc1`, the growth in the test with K-562 leukemia was 96.9%; in the test with MALME-3M melanoma, 98.3%; in the test on MDA-MB-231 breast it was 93%; in the test on RXF 393 renal, 114%; with SF-268 CNS, 108%; with SF-295 CNS it was 97.1%. Moreover, the growth was 97.6% in the test on SF-539 CNS; 108% in the test with UACC-257 melanoma; 92.5% in the test with M14 melanoma; 96.5% with HCT-15 colon; 112% with HT29 colon; 97.6% in the test with SNB-19 CNS. Further, the growth in the test on U251 CNS is 117%; with PC-3 prostate, 87.9%; in the test with UACC-62 melanoma, 96.1%; with SK-MEL-28 melanoma, 113%; in the test with SK-MEL-2 melanoma it was 112%.

Take `O=C1C2=C(C(=O)c3c(O)cccc31)C(c1ccco1)c1sc(=O)[nH]c1S2` (configuration not stated): the growth was 22% with K-562 leukemia; -92.3% (active) with MALME-3M melanoma; 8.88% (active) in the test with MDA-MB-231 breast; 32.5% with RXF 393 renal; 50.7% with SF-268 CNS; -15.6% (active) with SF-295 CNS. In addition, the growth in the test with SF-539 CNS was -24% (active); with UACC-257 melanoma, -28.2% (active); in the test with M14 melanoma, -97.6% (active); in the test on HCT-15 colon, 10.8%; with HT29 colon, 12.5%; in the test with SNB-19 CNS, 13.6%. The growth in the test on PC-3 prostate was 8.77% (active); in the test with SK-MEL-5 melanoma, -93.4% (active); with UACC-62 melanoma, -74.9% (active); in the test with LOX IMVI melanoma it was -2.86% (active); in the test with SK-MEL-2 melanoma it was -7.37% (active).

With `Cn1c(SCC(=O)c2cccs2)nc2ccccc2c1=O`, the growth in the test on K-562 leukemia is 78.5%; in the test on MALME-3M melanoma, 102%; with MDA-MB-231 breast, 88.2%; in the test on RXF 393 renal it was 107%; in the test on SF-268 CNS, 92.7%; in the test on SF-295 CNS, 107%. Further, the growth is 94.6% in the test with SF-539 CNS; 93.4% with UACC-257 melanoma; 97.8% with M14 melanoma; 91.1% in the test on HCT-15 colon; 106% with HT29 colon; 102% in the test with SNB-19 CNS. Also, the growth with U251 CNS was 97.5%; in the test on PC-3 prostate it was 90.3%; with UACC-62 melanoma it was 92.6%; in the test on SK-MEL-28 melanoma it was 105%; in the test on SK-MEL-2 melanoma, 98%.

In the case of `Fc1ccc(-c2cc3nc(C(Cl)Cl)nc(-c4ccc(Cl)cc4)n3n2)cc1`, the growth was 24.3% in the test on K-562 leukemia; 37.4% with MALME-3M melanoma; 7.4% (active) with MDA-MB-231 breast; -55.5% (active) with RXF 393 renal; 26.2% in the test on SF-268 CNS; 9.78% (active) with SF-295 CNS. Besides, the growth in the test on SF-539 CNS is 21%; with UACC-257 melanoma, 39.1%; in the test on M14 melanoma, 22.3%; with HCT-15 colon, 12.1%; in the test on HT29 colon, -35% (active); in the test with SNB-19 CNS, 6.37% (active). Also, the growth was 22.8% in the test on PC-3 prostate; 76.9% in the test on SK-MEL-5 melanoma; 53.1% in the test on UACC-62 melanoma; 11.6% in the test with SK-MEL-28 melanoma; 89.4% in the test with SK-MEL-2 melanoma.

The record behind these values is PubChem BioAssay (NCI).
